“And” between values parts separate entries of the source, which are not always exact repeats. Equal values may be shown once. Results filed as inconclusive are left out. Where a call stands in place of a potency, no number is given. The source holds several records for some structures; these can differ, active in one and inactive in another. The source made the active and inactive calls. Calls come from the whole dose curve; as a rule, active = well fitted activation curve with a large enough effect in the repeat runs; inconclusive = weak or mixed curves; inactive = flat fitted curve, though single readings scatter.
Potency is the fitted concentration of half-maximal effect.

The nature of this test: A CellTox Green Cytotoxicity Assay to monitor cytotoxicity in HepG2 cells - 16 hour (AID 1224876). Note: nearly all actives have a fitted effect of over 45% in size. To be noted: CellTox Green fluorescence; series mostly up to 76.8 µM. The source says: National Center for Advancing Translational Sciences [NCATS]
NIH Chemical Genomics Center [NCGC]
U.S. Environmental Protection Agency [EPA]
National Institutes of Environmental Health Sciences [NIEHS]
National Toxicology Program [NTP]
Cell-based models are critical for drug discovery. Determining the natural cytotoxic effects resulting from test compounds is an essential research activity. A CellTox Green Cytotoxicity Assay to monitor cytotoxicity in real time of continues cell culture during 40 hours of the compound treatment was used to screen Tox21 10K library compounds in HepG2 cells. CellTox Green Cytotoxicity Assay is a nonlytic, homogeneous, biofluorescent method to measure cytotoxicity in cell culture after experimental manipulation. The assay system uses a proprietary asymmetric cyanine dye that is excluded from viable cells but preferentially stains the dead cell's DNA. […] Viable cells produce no appreciable increases in fluorescence. Therefore, the fluorescence signal produced by the binding interaction with dead cell DNA is proportional to cytotoxicity.
The mixture of HepG2 cell suspension and reagents were dispensed at 600cells/6 ul/well in 1536-well tissue culture treated black solid bottom plates using a Multidrop dispenser. After the assay plates were incubated at a 37 C/5% CO2 incubator for 5 hours, 23 nL of compounds dissolved in DMSO, positive and negative controls was transferred to the assay plate by a pintool work station. The plates were incubated at 37 C for 40 hours. The fluorescence intensity were measured at 0h, 8h, 16h, 24h, 32h and 40h time points using ViewLux plate reader during compound treatment.
Take `CC1=CC(=O)c2ccccc2C1=O`: the Potency was 49 µM (active) and 26.8 µM (active).
Regarding `O=C(O[C@@H]1Cc2c(O)cc(O)cc2O[C@@H]1c1cc(O)c(O)c(O)c1)c1cc(O)c(O)c(O)c1`, the Potency entry was “inactive”.
On to `O=C(O)Cn1cnnn1`, for which the Potency entry is “inactive”.
Turning to `NC(=Nc1ccccc1)Nc1ccccc1`, the Potency result was “inactive”.
`CCN(CC)c1ccc2c(C)cc(=O)oc2c1`: the Potency result is “inactive”.
The value for `c1cnc2cc3c(cc2n1)C1CNCC3C1` was “inactive”.
As to `CC(C)(C)NCC(O)c1cc(O)cc(O)c1` (stereo not given), the Potency result was “inactive”.
For `OCCOCCN1CCN(C(c2ccccc2)c2ccc(Cl)cc2)CC1` (stereo not given), the Potency is 38.4 µM (active) and inactive.
The value for `CCCCN(CCO)CCCC` was “inactive”; that for `CC(C)(c1ccccc1)c1ccc(Nc2ccc(C(C)(C)c3ccccc3)cc2)cc1` was “inactive”; that for `CCC(CO)(CO)COCC(CC)(CO)CO` was “inactive”.
As to `O=C1Nc2ccccc2C1(c1ccc(O)cc1)c1ccc(O)cc1`, the Potency entry was “inactive”.
Consider `Oc1c(Cl)cc(Cl)cc1Sc1cc(Cl)cc(Cl)c1O`, for which the Potency was 44.4 µM (active) and 43.6 µM (active) and inactive.
`OCCN1CCNCC1`: the Potency entry is “inactive”.
Under `C=C(C)C(=O)O` stands “inactive”.
In the case of `C1COC(NC(C2CC2)C2CC2)=N1`, the Potency entry was “inactive”.
In the case of `CCCCCCCCCCCCCC[P+](CCCC)(CCCC)CCCC`, the Potency is 21.8 µM (active) and 19.5 µM (active).
For the compound `CCCOC(=O)c1cc(O)c(O)c(O)c1`, the Potency entry is “inactive”.
Take `CCOC(=O)C(C)C(C)=O` (stereo not given): the Potency result was “inactive”.
With `Cc1ccc(-c2cc(C(F)(F)F)nn2-c2ccc(S(N)(=O)=O)cc2)cc1`, the Potency was 48.8 µM (active) and 43.6 µM (active).
As for `CN(C)c1ccc(C(=C2C=CC(=[N+](C)C)C=C2)c2ccccc2)cc1`, the Potency is 9.77 µM (active) and 9.52 µM (active) and 7.56 µM (active).
Consider `COc1ccc(CCN(C)CCCC(C#N)(c2ccc(OC)c(OC)c2)C(C)C)cc1OC` (stereo not given), for which the Potency result was “inactive”.
Under `O=C(Cl)c1cccc(C(=O)Cl)c1` stands “inactive”; under `C=CS(=O)(=O)O`, “inactive”; under `CCC(C)(C)C(=O)O[C@H]1C[C@@H](C)C=C2C=C[C@H](C)[C@H](CC[C@@H]3C[C@@H](O)CC(=O)O3)[C@H]21`, “inactive and 21.3 µM (active)”.
As to `CC(C)CCOC(=O)c1ccc(N(C)C)cc1`, the Potency entry is “inactive”.
For the compound `CC1COC(=O)O1` (stereo not given), the Potency result is “inactive and 38.9 µM (active)”.
As for `Nc1nc2ccccc2[nH]1`, the Potency result is “inactive”.
Under `CC[C@H]1CN2CCc3cc(OC)c(OC)cc3[C@@H]2C[C@@H]1C[C@H]1NCCc2cc(OC)c(OC)cc21` stands “inactive”.
Consider `CC(=O)CC(C)=O`, for which the Potency result is “inactive”.
Under `Oc1ccc(Cl)cc1Cc1cc(Cl)ccc1O` stands “inactive”; under `O=C1CC2(CCCC2)CC(=O)N1CCCCN1CCN(c2ncccn2)CC1`, “inactive”.
Under `CC(C)(C)NCC(O)COc1ccccc1OCC1CCCO1` (stereo not given) stands “inactive”; under `CC[C@@H](N)CO`, “inactive”; under `CCN(CC)C(=O)Nc1ccc(OCC(O)CNC(C)(C)C)c(C(C)=O)c1` (stereo not given), “inactive”.
Turning to `CC(C)(C)c1ccccc1`, the Potency entry is “inactive”.
Under `Cc1c(O)cccc1C(=O)N[C@@H](CSc1ccccc1)[C@H](O)CN1C[C@H]2CCCC[C@H]2C[C@H]1C(=O)NC(C)(C)C` stands “inactive”.
Take `O=S(=O)(O)c1ccc2nc(-c3ccccc3)[nH]c2c1`: the Potency entry was “inactive”.
As to `CN1C(=O)c2ccc([N+](=O)[O-])cc2C1=O`, the Potency result was “inactive”.
Consider `c1ccc2c(c1)CCCC2C1=NCCN1` (stereo not given), for which the Potency entry was “inactive”.

The record behind these values is PubChem BioAssay (Tox21).
